# Bst PK mod – alters activity of Bacillus stearothermophilus pyruvate kinase | purified pyruvate kinase, luminescence ATP production; ribose 5-phosphate activator present at AC10 | AID 361 | hit rate 1.2% among 51,000 | Potency, µM; in the data active = potency below about 11 µM; inconclusive = mostly about 12 µM to 25 µM;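 the screen sought inhibitors and activators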;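 also: scaled between full activation by ribose 5 phosphate and full inhibition by luteolin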
# Luciferase inh – blocks Photinus pyralis firefly luciferase activity. purified firefly luciferase, luminescence, 8 min. hit rate 2.2% among 72,000. Potency, µM (highest dose often 57.1 µM), for inactives: top-dose activity change, negative = inhibition, most hits filed as inhibitors. P08659; active = well fitted inhibition curve with a large enough effect; inconclusive = small, poorly fitted or top-dose-only effect; also: nearly all actives have a fitted effect of over 40% in size
# Target sequence (P08659 whole entry, looked up): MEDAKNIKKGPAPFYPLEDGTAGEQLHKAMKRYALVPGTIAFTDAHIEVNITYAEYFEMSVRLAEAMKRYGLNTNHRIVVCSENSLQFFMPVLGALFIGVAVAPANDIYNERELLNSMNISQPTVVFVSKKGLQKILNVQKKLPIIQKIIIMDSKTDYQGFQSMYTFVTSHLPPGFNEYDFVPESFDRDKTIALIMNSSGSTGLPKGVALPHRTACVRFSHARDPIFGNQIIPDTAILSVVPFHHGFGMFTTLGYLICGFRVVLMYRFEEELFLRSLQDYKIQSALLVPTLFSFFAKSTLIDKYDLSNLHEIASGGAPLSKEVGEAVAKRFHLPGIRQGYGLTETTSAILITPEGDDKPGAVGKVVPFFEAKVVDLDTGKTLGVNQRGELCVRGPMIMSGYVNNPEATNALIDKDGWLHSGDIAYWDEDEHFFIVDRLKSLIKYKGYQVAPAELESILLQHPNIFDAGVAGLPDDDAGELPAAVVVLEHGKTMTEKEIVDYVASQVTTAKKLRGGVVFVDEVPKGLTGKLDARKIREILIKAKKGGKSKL
#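 Here, luciferase activity is measured as luminescence following an 8 min room-temperature reaction at 10 uM ATP, pH 7.2. Every library sample is titrated.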
# * marks the source's active call; other numbers are inactive results; i = inactive; ? = inconclusive; nt = no result shown; [ ] = remark or other dose. Only some compounds are listed: those with a hit (about 2.5% of all), similar ones and a draw of the others. Unless noted, % is scaled to controls: 0 for no effect and ±100 for the full control effect; potency is read from the fitted curve at half-maximal effect.
SMILES,Bst PK mod,Luciferase inh
Cc1cc(NC(=O)c2cc3ccccc3o2)cc(C)c1OCC(=O)N1CCOCC1,nt,16µM*
O=C(NCCN1CCOCC1)c1cc2ccccc2o1,>57,5%
COCCN1C(=O)c2ccc(C(=O)Nc3nccs3)cc2C1=O,nt,-28%
CC(=O)c1ccc(N2CCN(C(=O)c3cc(-c4ccc5c(c4)OCO5)nc4ccccc34)CC2)cc1,nt,7.9µM*
CCOC(=O)CNc1c(-c2ccc(O)cc2)nc2ccccn12,>57,-17%
Cc1cc(-c2ccc(Cl)cc2)n2nc(N)nc2n1,?,0%
CCC(=O)Oc1ccc(-c2nc(-c3cccnc3)no2)cc1,?,13µM*
Clc1cccc(Cl)c1COc1ccccn1,9.8*,-2%
CCN(CC)CC#CCOC(=O)C(O)(c1ccccc1)C1CCCCC1 (centres undefined),>26,0%[25.5 µM]
O=C(c1ccc2c3c(cccc13)C(=O)N(O)C2=O)N1CCCCC1,>26,1%[25.5 µM]
COc1ccc(-c2cc(C(=O)OCC(=O)N3CCCC3)c3ccccc3n2)cc1,10*,20µM*
COc1ccc(-c2ncc3ccccn23)cc1,nt,16µM*
CCn1nnnc1SCC(=O)Nc1cccc(C)n1,>57,-1%
c1cncc(-c2cccnc2)c1,>57,4%
CCN(CC)S(=O)(=O)c1ccc(Nc2cc(C)nc3ncnn23)cc1,>57,-2%
CCN(CC)c1ccc2cc(-c3nnc(-c4ccncc4)o3)c(=O)oc2c1,>26,-2%[25.5 µM]
COCCCn1cnc2oc3nc4ccccc4nc3c2c1=O,nt,25µM*
CCc1ccc(NC(=O)Nc2cccs2)cc1,4.8*,4µM*
O=[N+]([O-])c1cccc(/C=N\Nc2ccc3ccccc3n2)c1O,nt,3.2µM*
O=C(O)c1ccc2[nH]c3c(c2c1)CSCC3,>57,5%
Cc1ccc(S(=O)(=O)C(F)(F)F)cc1NC(=O)c1cccnc1,>57,0%
O=C(NCCc1ccccc1)C1CCCN1C(=O)NCc1ccccc1 (centres undefined),>57,2%
NC(CO)C(=O)NNCc1ccc(O)c(O)c1O (centres undefined),>11,-2%[25.5 µM]
O=C(CN1C(=O)CSC1=O)Nc1ccc(C(=O)O)cc1,>57,2%
CCOC(=O)CSc1nnc(-c2ccc(Cl)cc2Cl)o1,nt,13µM*
SMILES,Bst PK mod,Luciferase inh
c1ccc(OCc2nc3ccccc3[nH]2)cc1,nt,25µM*
CC(=O)Nc1ccc(S(=O)(=O)Nc2ccc(N3CCOCC3)cc2)cc1,>57,-12%
N#CCCN1CCN(C(=S)c2ccc(-c3cc(Cl)ccc3Cl)o2)CC1,>57,-8%
O=C(O)CCc1nc2ccccc2[nH]1,nt,1%[11.4 µM]
CCCOC(=O)c1ccc(Nc2cc(C)nc3ncnn23)cc1,11*,1%
COc1ccc2nc(SCc3nc(N)nc(Nc4ccccc4)n3)[nH]c2c1,nt,13µM*
COc1cccc(-c2noc(-c3cccs3)n2)c1,?,10µM*
CCOc1ccc(OCC)c(S(=O)(=O)NCc2ccc3c(c2)OCO3)c1,nt,1%
Oc1oc(-c2ccco2)nc1C=Nc1ccccc1,i,16µM*
O=C(NC1CCS(=O)(=O)C1)C1CCCCN1S(=O)(=O)c1ccc(Cl)cc1 (centres undefined),>57,-4%
CCn1cc(SCC(=O)NCc2ccc3c(c2)OCO3)c2ccccc21,nt,2µM*
COc1ccc(OC(C)C(=O)Nc2cccc(OC)c2)cc1 (centres undefined),nt,-1%
CCCc1nc(NC2CCCCC2)c(C#N)c2c1COC(C)(C)C2,>26,4%[25.5 µM]
COc1ccc(Cl)cc1C(=O)Nc1ccc(NC(=O)c2ccco2)cc1,nt,2%
CC(C)CN1C(=O)c2ccc(C(=O)Nc3ccncc3)cc2C1=O,>57,-2%
CCn1c(SCC(=O)c2ccccc2)nc2c(c1=O)SC(C)C2 (centres undefined),>57,1%
COc1ccc(OC)c(NC(=O)c2ccc(CN3CCOCC3)cc2)c1,nt,-10%
CN1C(=O)CSc2ccc(NC(=O)N3CCc4ccccc43)cc21,8.2*,13µM*
Cc1ccc(-c2cccc(NC(=O)C3C(C(=O)O)[C@@H]4C=C[C@H]3C4)c2)o1 (some centres undefined),5.7*,-6%
O=c1c2c3c(sc2nc2n1CCCC2)CCC3,nt,0%
O=c1c(-c2ccccc2)n[nH]c2ccccc12,i,13µM*
C[C@H](O)[C@H](O)[C@@H]1CNc2nc(N)[nH]c(=O)c2N1,nt,-1%
CCCCc1ccc(-c2nc(N)n[nH]2)cc1,nt,7.9µM*
CN(C)CCCN(C(=O)c1cccs1)c1nc(-c2ccccc2)cs1,nt,0%
CCc1ccc2c(CN(CC)Cc3nc4ccccc4c(=O)[nH]3)cc(=O)oc2c1,>57,0%
SMILES,Bst PK mod,Luciferase inh
COc1cc(C(=O)Nc2ccc3c(c2)OCO3)ccc1-n1cnnn1,>57,5%
COc1ccc(OC)c2[nH]c(=O)c(CCNC(=O)C(C)C)cc12,nt,0%
O=C(CCC(=O)N1CCc2ccccc21)N1CCc2ccccc21,>57,0%
CCCCCc1nc2c(=O)n(C)c3ccccc3c2o1,nt,0%
COC(=O)c1ccc(Oc2cc(C)nc(-n3nc(C)cc3C)n2)cc1,nt,2%
CC(C)Sc1nc(NCc2ccco2)c2c3c(sc2n1)COC(C)(C)C3,>57,2%
COc1ccc(CCn2c(-n3nc(C)cc3C)nc3c2c(=O)[nH]c(=O)n3C)cc1,>57,-2%
c1ccc(CSc2nnc(-c3ccco3)n2Cc2ccco2)cc1,>57,2%
O=c1cc(-c2ccccc2)[nH]n1-c1nc2ccccc2[nH]1,nt,-21%
CCSc1nncn1/N=C/c1ccc(OC)c(OC)c1,nt,-19%
CCCC(=O)Nc1ccc2oc(-c3cccnc3)nc2c1,nt,-14%
c1cncc(-c2nccc(NCc3cccs3)n2)c1,nt,-1%[2.29 µM]
COc1ccc(C(=O)Nc2ccccc2C(=O)NCCN2CCOCC2)cc1,>57,-11%
COC(=O)Cc1c(C)nc2nc(-c3ccc(OC)cc3)[nH]n2c1=O,nt,13µM*
COC(=O)c1ccc(NC(=O)Nc2ccc(F)cc2)cc1,i,20µM*
Cc1ccc2[nH]c3c(c2c1)CCC3=O,>57,-2%
C/C(=N\O)c1ccc2[nH]ccc2c1,>26,-8%[25.5 µM]
Cc1cc(C)c2cc(C#N)c(SCC(=O)NCC3CCCO3)nc2c1 (centres undefined),>57,0%
COc1cccc(C(=O)Nc2ccc3nc(N4CCOCC4)cc(C)c3c2)c1,nt,-6%
CCOc1ccc(-c2nnc(N)s2)cc1,nt,16µM*
Clc1ccc2nc(N3CCCCC3)[nH]c2c1,i,13µM*
CCOc1ccc(NC2=NCC(=O)N2CCc2ccccc2)cc1,>57,0%
O=C(NCCCN1CCOCC1)NC12CC3CC(CC(C3)C1)C2,nt,-1%
Cc1cccc(NC(=O)CSc2nnc(-c3ccccc3)n2N)c1C,>57,3%
COCCn1c(=O)c(-c2cccs2)nc2cnc(N3CCNCC3)nc21,nt,-4%[11.4 µM]
SMILES,Bst PK mod,Luciferase inh
COc1ccc(C)cc1NC(=O)c1nnn(CCc2ccccc2)c1N,nt,3%
CCOc1ccc(OCc2cccc(C(=O)N3CCCC3)c2)cc1,?,13µM*
Nc1c(C(=O)NCC2CCCO2)c2nc3ccccc3nc2n1-c1ccccc1 (centres undefined),>57,2%
COc1ccc(C(=O)Nc2cccc(C)c2)cc1,nt,6.3µM*
COc1cccc(CC(=O)Nc2nccs2)c1,>57,1%
Cc1occc1C(=O)Nc1nnc(C(F)(F)F)s1,>57,-4%
Cc1ccc(NC2=CC(=O)CC(c3ccco3)C2)c(N)c1 (centres undefined),nt,2%
COc1ccc(NS(=O)(=O)c2cccc(C(=O)O)c2)cc1,>57,1%
